Test results from PubChem BioAssay (NCI).
Compounds without any hit were thinned out: in the full panel of roughly 83,000, 20% have a hit.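 Cell lines were cultured in 96-well plates, exposed to a single compound concentration, and assessed for percent growth 48 hours later.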 Unmarked numbers belong to inactive results. Active and inactive are the calls of the source. Rule for the calls: active = growth percent below 10; inactive = the rest.

How the values were obtained:
Test in all cases: NCI-60 one-dose screen, 48 h (100 = growth as untreated, 0 = no growth, -100 = all killed)
Details in all cases: 10 µM unless noted
NCI-H23 lung = tested on: NCI-H23 lung
NCI-H226 lung = tested on: NCI-H226 lung
NCI-H322M lung = tested on: NCI-H322M lung
HOP-62 NSCLC = tested on: HOP-62 NSCLC
NCI-H460 lung = tested on: NCI-H460 lung
HOP-92 NSCLC = tested on: HOP-92 NSCLC
NCI-H522 lung = tested on: NCI-H522 lung
A549/ATCC NSCLC = tested on: A549/ATCC NSCLC
786-0 renal = tested on: 786-0 renal
COLO 205 colon = tested on: COLO 205 colon
DU-145 prostate = tested on: DU-145 prostate
K-562 leukemia = tested on: K-562 leukemia
MALME-3M melanoma = tested on: MALME-3M melanoma
MDA-MB-231 breast = tested on: MDA-MB-231 breast
RXF 393 renal = tested on: RXF 393 renal
SF-268 CNS = tested on: SF-268 CNS
SF-295 CNS = tested on: SF-295 CNS
SF-539 CNS = tested on: SF-539 CNS
UACC-257 melanoma = tested on: UACC-257 melanoma
M14 melanoma = tested on: M14 melanoma

| Compound | growth (NCI-H23 lung) | growth (NCI-H226 lung) | growth (NCI-H322M lung) | growth (HOP-62 NSCLC) | growth (NCI-H460 lung) | growth (HOP-92 NSCLC) | growth (NCI-H522 lung) | growth (A549/ATCC NSCLC) | growth (786-0 renal) | growth (COLO 205 colon) | growth (DU-145 prostate) | growth (K-562 leukemia) | growth (MALME-3M melanoma) | growth (MDA-MB-231 breast) | growth (RXF 393 renal) | growth (SF-268 CNS) | growth (SF-295 CNS) | growth (SF-539 CNS) | growth (UACC-257 melanoma) | growth (M14 melanoma) |
| --- | --- | --- | --- | --- | --- | --- | --- | --- | --- | --- | --- | --- | --- | --- | --- | --- | --- | --- | --- | --- |
| N#Cc1nc(-c2ccc(F)cc2)oc1S(=O)(=O)N1CCCCC1 | 65.7% | 79% | 94.3% | 102% | 101% | 78.9% | -14.8% (active) | 103% | 86.4% | -13.2% (active) | 99% | 7.64% (active) | 42.8% | 78.1% | 55.4% | 106% | 104% | 72.6% | 91.2% | 68.7% |
| CC(C)(C)CC(C)(C)NC(=O)Nc1ncccc1OCc1ccccc1 | 86.4% | 91.6% | 86.3% | 97.1% | 106% | 87.7% | 70.7% | 89.8% | 98.5% | 105% | 97.1% | 89.3% | 91.8% | 96.9% | 116% | 93.1% | 88.3% | 102% | 85.8% | 103% |
| CS(=O)(=O)Nc1cc(-c2ccc3ncnc(Nc4ccc5c(cnn5Cc5cccc(F)c5)c4)c3c2)cnc1Cl | 10.4% | 20.8% | -5.63% (active) | 9.82% (active) | 22.8% | -20.1% (active) | -11% (active) | 23.6% | 13.3% | -20.2% (active) | 16.2% | 19.4% | -36.1% (active) | 1.43% (active) | -25.7% (active) | 1.24% (active) | 6.42% (active) | -16.6% (active) | 20.2% | 1.49% (active) |
| NC(=O)C(=O)c1ccccc1NC=O | 92.1% | 97.3% | 95.3% | 86.9% | 103% | 83.2% | 88.9% | 99.7% | 110% | 118% | 106% | 92.3% | 96.8% | 97.7% | 110% | 97.2% | 104% | 102% | 98.7% | 92.7% |
| C=CC(=O)N1CCN(c2cccc(Oc3nccc(Nc4nnc(-c5ccc(Br)cc5)s4)n3)c2)CC1 | 79% | 88.8% | 92.3% | 62.2% | 25.6% | 88.3% | -2.86% (active) | 47.3% | 73.5% | 63.4% | 78.5% | 22.2% | 65.2% | 75.2% | 74.7% | 74.8% | 55.8% | 72.7% | 80.6% | 44.9% |
| Cn1c(=O)cc2c3c(c(NCCCO)ccc31)C(=O)c1ccccc1-2 | 47.2% | 38.4% | 41.4% | 43.8% | 16.8% | 74.8% | 22.2% | 33.5% | 38.6% | 27.8% | 45.4% | 38.1% | 27.3% | 58.1% | 42.6% | 42.3% | 42.8% | 50% | 64.2% | 55.3% |
| CCCCCOC(=O)c1c(C)[nH]c(/C=C2\N=C(c3ccc[nH]3)C=C2OC)c1C | -59.1% (active) | -74.8% (active) | -17.8% (active) | -17.8% (active) | 4.97% (active) | -20.5% (active) | -56.7% (active) | -1.61% (active) | -16.9% (active) | -88.2% (active) | 27.4% | -6.07% (active) | -61.3% (active) | -48.5% (active) | -47.3% (active) | 14.9% | -37.2% (active) | -41.6% (active) | -20.1% (active) | -70.4% (active) |
| c1cnc2c(-c3nc4ccc5[nH]ncc5c4c4c3CCCC4)c[nH]c2c1 | 22.4% | 42.6% | 21.3% | 15% | 7.48% (active) | 40.6% | -23.3% (active) | 16.6% | 32.5% | 26.7% | 27.7% | 21% | 63.8% | 30.7% | 42.7% | 40.4% | 32.1% | 42.9% | 98.3% | 59% |
| CCN(C)S(=O)(=O)Nc1cccc(Nc2ncnc3cc(NC(=O)CCl)ccc23)c1Cl | -27.1% (active) | 6.77% (active) | 73.9% | -50.1% (active) | -22.5% (active) | 24.6% | -70.6% (active) | 18.5% | -82.8% (active) | -33.9% (active) | -49.8% (active) | 4.5% (active) | -51.7% (active) | -38.4% (active) | -11.9% (active) | 7.08% (active) | 15.3% | -40.3% (active) | 34.4% | 15.1% |
| O=C(/C=C/c1ccccc1)Nc1ncc(Cc2ccccc2Cl)s1 | 51.8% | 48.6% | 33.8% | 18.9% | 14.1% | 65.1% | -11.2% (active) | 30.8% | 45.7% | 2.14% (active) | 26.9% | 12.6% | 53.8% | 40.3% | -7.17% (active) | 71.6% | -2.76% (active) | -16.3% (active) | 77.1% | 8.18% (active) |
| c1csc(-c2ccc(CNc3c4ccccc4nc4ccccc34)cc2)c1 | 38.2% | 69% | 50.6% | 54.6% | 12.9% | -2.1% (active) | 28.9% | 26.7% | 30.1% | 5.13% (active) | 61.7% | -39.9% (active) | -82% (active) | 38.3% | -14.3% (active) | 62.9% | 15.8% | 12.5% | -37.4% (active) | -74.4% (active) |
| CNC(=O)c1ccccc1Oc1nc(Nc2cc(OC)c(OC)c(OC)c2)ncc1Br | 55.2% | 21.8% | 58.5% | 49.7% | 43.9% | 60.6% | 53.9% | 46.4% | 48.9% | -12.6% (active) | 58.1% | 77.2% | 82.3% | 75.4% | 40.3% | 59.3% | 53% | 71.1% | 77% | 47.7% |
| COc1ccc(CN2c3ccccc3Sc3ccccc32)cc1F | 30.7% | 45.6% | 43% | 20.4% | 5.41% (active) | 50.4% | 4.53% (active) | 21.9% | 22.5% | -32.9% (active) | 14.1% | 11% | 32.6% | 24.1% | 7.16% (active) | 38.8% | 12.4% | -6.34% (active) | 54.8% | -3.27% (active) |
| Cc1cc(N2CCN(CCNc3ccnc4cc(Cl)ccc34)CC2)nc(N2CCOCC2)n1 | 42.8% | 79.5% | 74.9% | 81.4% | 64.6% | 47.7% | 76.5% | 71.4% | 74% | 11.6% | 74.8% | 14.6% | 60.1% | 34.3% | 42.9% | 70.4% | 75.5% | 29.6% | 54% | 48% |
| O=C1C(=O)N(Cc2ccc(-c3ccccc3)cc2)c2ccc(OC(F)(F)F)cc21 | 41.4% | 73.6% | 102% | 37.5% | 83.3% | 60.8% | 31.1% | 92.9% | 41.6% | 82.7% | 36.4% | 16.1% | 62.2% | 44.9% | 76.9% | 49.5% | 41.4% | -8.58% (active) | 72.7% | 44.8% |
